Source: PubChem BioAssay
PLC-beta3 inh: inhibitors of human phospholipase C beta3 | Q01970 | Purified PLC-beta3, fluorogenic substrate, fluorescence | inhibition, % at 12.2 µM | hit rate 0.18% among 370,000; in the data active = inhibition above about 11%;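 also: 0% = median of compound wells on plate and 100% = full blocker control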
Cardio protect: modulators protecting cardiomyocytes from myocardial damage; H9c2 cardiomyocytes, H2O2 injury protection, ATPLite, 2 h; protection from H2O2 cell death, % at 20 µM; hit rate 0.63% among 360,000; AID 588492;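 active = compounds giving at least 50% protection of heart cells from peroxide-induced death in the single-dose screen, raw or plate-pattern-corrected value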;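 also: 0% = DMSO wells with peroxide and 100% = DMSO wells without peroxide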
FAS-TE inh: FAS thioesterase (human) inhibition. AID 602261. recombinant FAS-TE, OMFH fluorogenic substrate, fluorescence endpoint. hit rate 0.67% among 360,000. inhibition, % at 15 µM. P49327;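 active = compounds whose normalised, plate-corrected inhibition of enzyme fluorescence in the single-dose primary screen is 50% or more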;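 also: 0% = DMSO with enzyme and 100% = substrate without enzyme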
PLCg1 inh: inhibitors of human phospholipase C gamma1; P19174; purified PLC-gamma1, fluorogenic substrate, fluorescence; inhibition, % at 12.2 µM; hit rate 0.84% among 370,000; in the data active = inhibition above about 9.5%
FAS-TE conf: confirmation of human fatty acid synthase thioesterase inhibitors. shares compounds with FAS-TE inh. recombinant FAS-TE, OMFH fluorogenic substrate, fluorescence. hit rate 45% among 2,300. inhibition, % at 15 µM;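 active = compounds inhibiting the enzyme by at least 50% at 15 µM in any one of the replicates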;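 also: 0% = enzyme with DMSO only and 100% = wells lacking enzyme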
An asterisk follows results filed as active. In the library only some 2.2% were active in any assay of this set; here they are far more common.

What do the screens show for `CCn1cc(C(=O)NCc2ccco2)c(=O)c2cc(S(=O)(=O)N3CCCCCC3)ccc21`?
PLC-beta3 inh: 0; Cardio protect: 6; FAS-TE inh: 78*; PLCg1 inh: 3; FAS-TE conf: 58*

What do the screens show for `CCn1cc(C(=O)NCc2ccc(C)cc2)c(=O)c2cc(S(=O)(=O)N(C)C)ccc21`?
PLC-beta3 inh: -3; Cardio protect: 0; FAS-TE inh: 56*; PLCg1 inh: 3; FAS-TE conf: 62*

How did COc1ccc(NS(=O)(=O)c2cc(NC(=O)c3ccc(Cl)cc3)ccc2N2CCOCC2)cc1 do in these assays?
PLC-beta3 inh: -3; Cardio protect: -3; FAS-TE inh: 53*; PLCg1 inh: 4; FAS-TE conf: 6

How did CC(=O)NC(=S)Nc1sc2c(c1C#N)CCCCC2 do in these assays?
PLC-beta3 inh: 1; Cardio protect: -30; FAS-TE inh: 57*; PLCg1 inh: 0; FAS-TE conf: 59*

What do the screens show for `C=CCn1c(O)c(N=NC(=S)Nc2ccccc2F)c2ccccc21`?
PLC-beta3 inh: 3; Cardio protect: 21; FAS-TE inh: 27; PLCg1 inh: 5

What do the screens show for `Cc1ccccc1NCC(=O)N/N=C/c1ccc[nH]1`?
PLC-beta3 inh: 1; PLCg1 inh: -1

Results for O=C(CN(c1ccc(Cl)cc1)S(=O)(=O)c1ccccc1)N/N=C/c1ccco1 ?
PLC-beta3 inh: -1; Cardio protect: -2; FAS-TE inh: 58*; PLCg1 inh: 2; FAS-TE conf: 41*

What do the screens show for `Oc1ccccc1`?
PLC-beta3 inh: -2; PLCg1 inh: 1

What do the screens show for `N#C/C(=C\c1cc([N+](=O)[O-])c(N2CCCCC2)cc1N1CCCCC1)c1nn(-c2ccccc2)c(N)c1C#N`?
PLC-beta3 inh: 3; Cardio protect: -20; FAS-TE inh: 57*; PLCg1 inh: 9; FAS-TE conf: 1

Results for O=C(CCC(=O)Nc1ccc(F)cc1)N/N=C/c1ccc(O)cc1 ?
PLC-beta3 inh: 0; Cardio protect: 0; FAS-TE inh: -2; PLCg1 inh: 1

How did CCSc1nnc(NC(=O)NC(C)(C(F)(F)F)C(F)(F)F)s1 do in these assays?
PLC-beta3 inh: 0; Cardio protect: -13; FAS-TE inh: -4; PLCg1 inh: 3

What do the screens show for `CC(C)(C)N1C(=O)[C@H]2[C@@H](c3ccc(Br)cc3)N3C(=O)N(c4cccc(F)c4)C(=O)[C@@]3(Cc3ccccc3)[C@H]2C1=O`?
PLC-beta3 inh: 2; Cardio protect: -1; FAS-TE inh: 92*; PLCg1 inh: 0; FAS-TE conf: 36*

What do the screens show for `Cc1nc2ccc([N+](=O)[O-])cc2c(=O)n1Cc1ccc(F)cc1`?
PLC-beta3 inh: -4; Cardio protect: -9; FAS-TE inh: 71*; PLCg1 inh: 0; FAS-TE conf: 75*

How did CCc1cc2c(=O)oc(-c3ccccc3F)nc2s1 do in these assays?
PLC-beta3 inh: -196; Cardio protect: 5; FAS-TE inh: 75*; PLCg1 inh: -164; FAS-TE conf: 60*

What do the screens show for `CN(Cc1ccccc1)C(=O)c1ccc(NC(=O)Cc2ccc(NC(=O)C3CCCN(S(=O)(=O)c4cccc([N+](=O)[O-])c4)C3)cc2)cc1` (stereo unspecified)?
PLC-beta3 inh: -4; Cardio protect: -8; FAS-TE inh: 59*; PLCg1 inh: 3; FAS-TE conf: 5

What do the screens show for `Cc1ccsc1C(=O)N1CCC1(C)C(=O)Nc1ccc2c(c1)OCCO2` (stereo unspecified)?
PLC-beta3 inh: -2; Cardio protect: -2; FAS-TE inh: -4; PLCg1 inh: 0

How did CCOC(=O)/C(C#N)=C/c1c(N2CCN(Cc3ccc4c(c3)OCO4)CC2)nc2c(C)cccn2c1=O do in these assays?
PLC-beta3 inh: -10; Cardio protect: 9; FAS-TE inh: 51*; PLCg1 inh: 0; FAS-TE conf: 0

What do the screens show for `COc1ccc(CC(=O)Oc2ccc(C(C)(C)C)cc2)cc1S(=O)(=O)N1CCOCC1`?
PLC-beta3 inh: -12; Cardio protect: -8; FAS-TE inh: 60*; PLCg1 inh: 1; FAS-TE conf: 15

How did O=C(Cc1n[nH]c(=O)c2ccccc12)OCC(=O)c1ccccc1Cl do in these assays?
PLC-beta3 inh: -8; Cardio protect: 5; FAS-TE inh: -8; PLCg1 inh: 1

What do the screens show for `CC(C)COc1ccc(C(=O)N/C(=C\c2cccc([N+](=O)[O-])c2)C(=O)O)cc1`?
PLC-beta3 inh: -9; Cardio protect: 12; FAS-TE inh: 62*; PLCg1 inh: 0; FAS-TE conf: 77*

Results for O=C1CN(C(=O)c2ccc(Cl)c([N+](=O)[O-])c2)c2ccccc2N1 ?
PLC-beta3 inh: -11; Cardio protect: 2; FAS-TE inh: 1; PLCg1 inh: 1

Results for O=C(O)CC(NC(=O)CCC1CCCCC1)c1cc([N+](=O)[O-])ccc1Cl (stereo unspecified) ?
PLC-beta3 inh: 0; Cardio protect: 15; FAS-TE inh: 60*; PLCg1 inh: 0; FAS-TE conf: 67*

How did COc1ccc(NC(C)=O)c2nc(C)c(C)nc12 do in these assays?
PLC-beta3 inh: -1; Cardio protect: 2; FAS-TE inh: -8; PLCg1 inh: -2

How did COc1ccc(-n2cc(C(=O)Nc3cc([N+](=O)[O-])ccc3OC)c3ccccc3c2=O)cc1 do in these assays?
PLC-beta3 inh: 5; Cardio protect: 3; FAS-TE inh: 55*; PLCg1 inh: 4; FAS-TE conf: 20

Results for COc1ccc(OC)c(S(=O)(=O)ON2C(=O)c3ccccc3C2=O)c1 ?
PLC-beta3 inh: -18; Cardio protect: 1; FAS-TE inh: 79*; PLCg1 inh: -18; FAS-TE conf: 66*

How did CC(C)C[C@@H]1COc2cccc(N3CCCC3)c2S(=O)(=O)N1C do in these assays?
PLC-beta3 inh: -1; PLCg1 inh: 1

How did CCCc1ccc(C(O)c2ncc(-c3ccccc3C)[nH]2)cc1 (stereo unspecified) do in these assays?
PLC-beta3 inh: -6; Cardio protect: -7; FAS-TE inh: 3; PLCg1 inh: 0

Results for O=C1c2cccnc2C(=O)N1CO ?
PLC-beta3 inh: 6; Cardio protect: -1; FAS-TE inh: -8; PLCg1 inh: -1

How did O=C(Nc1ccccc1C(=O)Nc1ccncc1)c1cccc([N+](=O)[O-])c1 do in these assays?
PLC-beta3 inh: -10; Cardio protect: 6; FAS-TE inh: 11; PLCg1 inh: 1

How did O=C(N/N=C/c1ccc(F)cc1)c1cc(-c2ccccn2)nc2ccccc12 do in these assays?
PLC-beta3 inh: -2; Cardio protect: 1; FAS-TE inh: -8; PLCg1 inh: -1
